# Experimental data reported in PMC7819943, “Rice protein-binding microarrays: a tool to detect cis-acting elements near promoter regions in rice”.
# The full ranking holds about 68,000 sequences; the median of “fluorescence intensity (a.u.)” is about 9,100, and the highest 2% start at about 16,000. Many of the other results were omitted from the sample, so the highest values are more common in it than they were.
# Molecular target: OsWRKY34 (Oryza sativa, UniProt Q0JBA9 1-250)
# Assay: protein-binding microarray (RPBM); PBS, 2% BSA, 51.3 ng/ul salmon testes DNA, 50 uM zinc acetate, 200 nM TF, 25 C, 1 h; high values mean tight binding
# Conditions: protein: recombinant; tags: N-terminal polyhistidine and DsRed monomer fusion (pET32a); label: CyDye5-dUTP incorporated in the synthesized complementary strand; 3' TTTTT single-stranded linker to array surface; dsDNA, one strand shown
# In short: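 Using Ni–NTA, transcription factors fused N-terminally to polyhistidine and DsRed were purified after expression in E. coli BL21-CodonPlus. These were incubated at 200 nM with a blocked, double-stranded custom Agilent array for 1 h at 25 °C in a buffer containing 50 µM zinc acetate, and the array was washed. The binding signal is per-feature fluorescence intensity (arbitrary units) on an Axon 4000B scanner.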
# OsWRKY34, sequence (Q0JBA9 entry or part of it): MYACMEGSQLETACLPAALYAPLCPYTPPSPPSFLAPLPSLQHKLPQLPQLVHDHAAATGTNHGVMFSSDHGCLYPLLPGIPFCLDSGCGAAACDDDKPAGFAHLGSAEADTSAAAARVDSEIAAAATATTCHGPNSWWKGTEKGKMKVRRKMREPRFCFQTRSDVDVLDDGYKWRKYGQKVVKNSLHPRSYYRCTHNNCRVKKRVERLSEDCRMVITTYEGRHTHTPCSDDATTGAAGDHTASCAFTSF
row,Sequence,binding signal
1,CCTCCCTTGTTTTCTGTACCAATACGTGATGCACCGGTCTCGGAGTCACCTAGTGCAG,8440 fluorescence intensity (a.u.)
2,TATTACTTCCTTCGTTTCAAAATGTTTGATACCGTTGACTCGGAGTCACCTAGTGCAG,12000 fluorescence intensity (a.u.)
3,GATGGCCTTGACCATGCAGAAACAGGCATGGTTTCCTTCGCGGAGTCACCTAGTGCAG,64500 fluorescence intensity (a.u.)
4,TGCTTTCGTTGGGTTGGGGAAGGGGAGGCGTCGCTTGGTCCGGAGTCACCTAGTGCAG,17100 fluorescence intensity (a.u.)
5,ATCACATCTTAACATTTCATTCTCTGCTCAAAGATTCGATCGGAGTCACCTAGTGCAG,8620 fluorescence intensity (a.u.)
6,CGGTCAAACATGTGCTAAAAAGTCAACGGTGTCAAATATTCGGAGTCACCTAGTGCAG,11400 fluorescence intensity (a.u.)
7,CGCGCGCGCGCGCGTACGTGGGAACAGAGAGCGGCGCCGACGGAGTCACCTAGTGCAG,27900 fluorescence intensity (a.u.)
8,GTGGTGGTGGTGGTGGTGGTGGCGGCGGCGGCCGGCCATGCGGAGTCACCTAGTGCAG,20000 fluorescence intensity (a.u.)
9,GTTGACTCGCACTTTTTGTAATTATGTGTTACATGGTTTCCGGAGTCACCTAGTGCAG,8810 fluorescence intensity (a.u.)
10,ATTTCTGCAGACCCATTTTGCTTTTGAAACACTGCTGATTCGGAGTCACCTAGTGCAG,9790 fluorescence intensity (a.u.)
11,GGGAAGACGGTGGGGCGGGGACAGAGGTAGGGGAAGGAGGCGGAGTCACCTAGTGCAG,12600 fluorescence intensity (a.u.)
12,CTTTTATATAGCTTTGTCTAGTCTTGTGAATTCTCAATTGCGGAGTCACCTAGTGCAG,8530 fluorescence intensity (a.u.)
13,GACTTTTTAGCACATTTTTGACCGTTCATCTTATTCAAAACGGAGTCACCTAGTGCAG,8780 fluorescence intensity (a.u.)
14,CTTACTTGGTCACTCCCTTTTTGTTATCTGATTTAGACGTCGGAGTCACCTAGTGCAG,8230 fluorescence intensity (a.u.)
15,GTATGACGCCGTTGACTTTTCGATCAACGTTTGACTATTTCGGAGTCACCTAGTGCAG,25300 fluorescence intensity (a.u.)
16,AAACGAATAGTCAAACGTTGATCGAAAAGTCAACGGCGTCCGGAGTCACCTAGTGCAG,19300 fluorescence intensity (a.u.)
17,AAAATCTGTCATCGTCGTATCATGCATGTCGAATGTTTTGCGGAGTCACCTAGTGCAG,8380 fluorescence intensity (a.u.)
18,GTATGTGCCACGTCATCCAAAACCGGCCACAATACTGTCGCGGAGTCACCTAGTGCAG,8130 fluorescence intensity (a.u.)
19,GGCAATGCTTCACCGTCGCTTGCACCCCTTTCTCATGTGTCGGAGTCACCTAGTGCAG,9790 fluorescence intensity (a.u.)
20,GCGGAGGTGGTGTGGGTGGGTGAGTGAGTGAGGAGTGATGCGGAGTCACCTAGTGCAG,17400 fluorescence intensity (a.u.)
21,CTCCTCATCCATCCACCACACCACTTGCCTCCAAACAAAACGGAGTCACCTAGTGCAG,9340 fluorescence intensity (a.u.)

row,Sequence,binding signal
1,TAGCTTTGGAGGAGGAGGAGGAGGAGGGGCGCGAGCCATGCGGAGTCACCTAGTGCAG,10800 fluorescence intensity (a.u.)
2,TTTCTTCGTCCTCTTGGTTTCCCTTTCAATTCATTCATTTCGGAGTCACCTAGTGCAG,8460 fluorescence intensity (a.u.)
3,CCTCTCCCTACTACTGTCGTATCGTCTCCTACCTCGCCTCCGGAGTCACCTAGTGCAG,8340 fluorescence intensity (a.u.)
4,TTTTATAAATTCGAGCGTGTGCGGGTTTCGTTTTCTCACTCGGAGTCACCTAGTGCAG,9840 fluorescence intensity (a.u.)
5,GAGGTGGCTGGAGTGGGGTTTAGTGTTGGTTGTTAGGGATCGGAGTCACCTAGTGCAG,13500 fluorescence intensity (a.u.)
6,CTGGGTGGGGAATTGGTTTAGTGAAGGATTAGTTGCTGATCGGAGTCACCTAGTGCAG,9770 fluorescence intensity (a.u.)
7,GGGTGGGAGGGAGGGAGTACATGGTAAGGCCATTCAACAGCGGAGTCACCTAGTGCAG,20200 fluorescence intensity (a.u.)
8,CCTAAATGGTTTTGCTTGGACACTTCTGGTTACCTTGCATCGGAGTCACCTAGTGCAG,11900 fluorescence intensity (a.u.)
9,TATTAAATCATTTAATTTTAGCTATTGTTTTTTATTTATTCGGAGTCACCTAGTGCAG,9250 fluorescence intensity (a.u.)
10,TGACGCCGTTAACTTTTTCTCACATATTTGACTATTTGTCCGGAGTCACCTAGTGCAG,10900 fluorescence intensity (a.u.)
11,CATCGCCCACGCCAATGTCGTCGCCGACGTCTCGCTGCCGCGGAGTCACCTAGTGCAG,8820 fluorescence intensity (a.u.)
12,GGGTATAAAGTCACTCTATTCGTTCTCACCGTTTTTTCGGCGGAGTCACCTAGTGCAG,8150 fluorescence intensity (a.u.)
13,TCCCAACCCACCGTTCCATTCTCTCGAGCTCACCCCGTCACGGAGTCACCTAGTGCAG,10500 fluorescence intensity (a.u.)
14,TCGTCTCCGGCCTTTTCTTGCTCTCCTCGTCTTCTTCCTCCGGAGTCACCTAGTGCAG,13200 fluorescence intensity (a.u.)
15,TTCTTGTTTTCGTGGATCATCATCAACCTCAATAGAAACGCGGAGTCACCTAGTGCAG,8410 fluorescence intensity (a.u.)
16,TGGCCGGAGCTAGGGTGGGTGGGTGGTTGGCCGCACCACCCGGAGTCACCTAGTGCAG,8250 fluorescence intensity (a.u.)
17,CTCAACTCGGGATGACATTTGGGGTGTTTTTTTTTTGCAACGGAGTCACCTAGTGCAG,9820 fluorescence intensity (a.u.)
18,CCTTGACAGATTAATCCTACGTTTTGACCCCATATGTTTTCGGAGTCACCTAGTGCAG,8880 fluorescence intensity (a.u.)
19,CCCACGCGCCCACTTTGACCGACCCATCGATCGATCACGACGGAGTCACCTAGTGCAG,14300 fluorescence intensity (a.u.)
20,GCCTACTTAAATTACATTTCCGCACCCACACCACACACACCGGAGTCACCTAGTGCAG,11400 fluorescence intensity (a.u.)
21,TGTCTCAACAACAAGCTCTGTGTGCTGCAGTGTCATTCCACGGAGTCACCTAGTGCAG,8160 fluorescence intensity (a.u.)

row,Sequence,binding signal
1,TCCCCGCGGGCATGCCCGTTGCTGCGGGCGCAGCTCAATTCGGAGTCACCTAGTGCAG,8280 fluorescence intensity (a.u.)
2,ATTTAGAGTTGACTTTGGTTTATTTTTCATTGAAGTTTATCGGAGTCACCTAGTGCAG,9450 fluorescence intensity (a.u.)
3,GCGGGGTTGATTTCTGACTGAGATTTTGTTTTTCTTTTCTCGGAGTCACCTAGTGCAG,14000 fluorescence intensity (a.u.)
4,CGGTGAGGGGTGGACTGGGAGTGCGTGGGTGGGTGTGATGCGGAGTCACCTAGTGCAG,13400 fluorescence intensity (a.u.)
5,GTCTCCGCGCGCGCTCTCTCTTTCGTTCACTCTCGCTTTCCGGAGTCACCTAGTGCAG,14500 fluorescence intensity (a.u.)
6,CTAGGACATCATTTTGTTTGTCGTGTGTGCGCAACTGTTTCGGAGTCACCTAGTGCAG,8160 fluorescence intensity (a.u.)
7,AGATATACCGTTGTTGCATTTCACCTTAAAATATTTCCAACGGAGTCACCTAGTGCAG,8550 fluorescence intensity (a.u.)
8,GGGAGGGGTGGCTCGGCGGCGGTGCGGGGTGGCGGTGCTCCGGAGTCACCTAGTGCAG,18700 fluorescence intensity (a.u.)
9,CTGCGGCGAGAGGTGGGAGGCGGGGCGGTTGTACGTGTGCCGGAGTCACCTAGTGCAG,11000 fluorescence intensity (a.u.)
10,CATCCGGCCATGGTGATGACCGGCGGCGATGATCAGCAGCCGGAGTCACCTAGTGCAG,48200 fluorescence intensity (a.u.)
11,ATAGGAGGGGTCATATTAGTAGGGTTTTTTTTGGACGGAGCGGAGTCACCTAGTGCAG,8260 fluorescence intensity (a.u.)
12,ATCTTTTCTCTTCTCGACTTCTCGTATGCCGCGTCCCGTCCGGAGTCACCTAGTGCAG,11100 fluorescence intensity (a.u.)
13,GATAGGGTTAGGGTTAGGGTTTTCCCTGGTCCGCATCTTCCGGAGTCACCTAGTGCAG,9320 fluorescence intensity (a.u.)
14,TTTTTAATAGATAACGTCGTTGACTTTTTCTCACATGTTTCGGAGTCACCTAGTGCAG,25600 fluorescence intensity (a.u.)
15,ATCCTTTTCTTTGGCAGTCCTTGATCCCAGATCCACATTTCGGAGTCACCTAGTGCAG,9820 fluorescence intensity (a.u.)
16,ATGCTCCTACTTTCCTTTGCTGTATATATTACTCCATTTGCGGAGTCACCTAGTGCAG,8260 fluorescence intensity (a.u.)
17,GTCTGAGTACACTTCTGAGGCTTCTTTGGTCGTTTTGGCCCGGAGTCACCTAGTGCAG,9790 fluorescence intensity (a.u.)
18,GCCGGCTAAACTGGCTTATTGTACTTGCTCTTACTTGACTCGGAGTCACCTAGTGCAG,9430 fluorescence intensity (a.u.)
19,ACGGGGATGACTCCGATGACTCTCCTGGCCTCGCCGCCTCCGGAGTCACCTAGTGCAG,8120 fluorescence intensity (a.u.)
20,CAAGATGGGTCGGGTTGGGTGGGGTTACTCGCACTAGCACCGGAGTCACCTAGTGCAG,22300 fluorescence intensity (a.u.)
21,CACTTCTTTTCTCTATGGCGGCATCTGAATCTATGTGGATCGGAGTCACCTAGTGCAG,9450 fluorescence intensity (a.u.)

row,Sequence,binding signal
1,CTTTTTCCTTGCAATCGTGATTCTTTTTTTTTTCCCTTTTCGGAGTCACCTAGTGCAG,17400 fluorescence intensity (a.u.)
2,TAGTCCGTTCTGTTGTCATCTACTACTCTTGTTTGTGTTTCGGAGTCACCTAGTGCAG,16100 fluorescence intensity (a.u.)
3,ATCACGTCGCCTCGTTTCTTGCCTCGCCGCTCGTTGCTCGCGGAGTCACCTAGTGCAG,12200 fluorescence intensity (a.u.)
4,GGGAGGGGAGGACGGCGACGGCGGCGGCGGCGGGGTGTGGCGGAGTCACCTAGTGCAG,10800 fluorescence intensity (a.u.)
5,TAAGATGTTTTGACTTTGGTCAAAGTCAAACTACTTTGAGCGGAGTCACCTAGTGCAG,13200 fluorescence intensity (a.u.)
6,CTGTTTAGATCTCCTAGCAACATTTTACACTCTCTTGCATCGGAGTCACCTAGTGCAG,8740 fluorescence intensity (a.u.)
7,AACCACCCCGCGTTTCCAGTCTCCACCACATCAACTCCCCCGGAGTCACCTAGTGCAG,10200 fluorescence intensity (a.u.)
8,CGGGGCGGCTGGCTTGACGCGTCATCTTCCCCGCGAAAATCGGAGTCACCTAGTGCAG,14000 fluorescence intensity (a.u.)
9,TTCTTTTTATATTTTCTTTTGTTGGTTTTTTTCGTCTCAACGGAGTCACCTAGTGCAG,13200 fluorescence intensity (a.u.)
10,CCGTTACATGACGTGGGCCCCACCCAGCCGCGCCAGCCCACGGAGTCACCTAGTGCAG,8450 fluorescence intensity (a.u.)
11,ACTCCCTCCGTTTCAAAATGTTTGACACCGTTGACTTTTTCGGAGTCACCTAGTGCAG,18500 fluorescence intensity (a.u.)
12,GCTCGCCCGTCTTTCGCTCTGCCCGCAGCCCGCCGCCGCTCGGAGTCACCTAGTGCAG,14000 fluorescence intensity (a.u.)
13,CACACACACAAATCCACAAGTAGACATCCTTCCATGTCTTCGGAGTCACCTAGTGCAG,8380 fluorescence intensity (a.u.)
14,TGTAGTCCCGCGTCGCACGGCATCCGGCCGGCCTCTCCTACGGAGTCACCTAGTGCAG,8760 fluorescence intensity (a.u.)
15,TTAGTTGTTACCTTTGTCTCCTTCGTTGATCCATTGAAAGCGGAGTCACCTAGTGCAG,10500 fluorescence intensity (a.u.)
16,GAGACTAATTCCGACCTTGACCAAACCAAACCCTACCAAACGGAGTCACCTAGTGCAG,9200 fluorescence intensity (a.u.)
17,TGTTGGGTTGGGTTGGGTTGGGTTGGGTCCGTCCGATGAACGGAGTCACCTAGTGCAG,24200 fluorescence intensity (a.u.)
18,TCCCTCCCGTCTCGTCTCCGCTCATTGCGCCATCTCGCGCCGGAGTCACCTAGTGCAG,8660 fluorescence intensity (a.u.)
19,AATTTATAACCGTGACCTGCTGCCATATGCTAACCGTTTACGGAGTCACCTAGTGCAG,8260 fluorescence intensity (a.u.)
20,ACTTGGTTCTTGCTCATCATCTTTCGCTTGCTCGTCAGCTCGGAGTCACCTAGTGCAG,8360 fluorescence intensity (a.u.)
21,CCACCAATCCACCACCGCCACGCCACTTCACCCTTGTTTTCGGAGTCACCTAGTGCAG,9810 fluorescence intensity (a.u.)
